Screening data as filed in PubChem.
PriA SSB inh: blocks PriA binding to SSB C-terminal tail; AlphaScreen SSBct-PriA binding, biotinylated peptide; inhibition, % at 33 µM; 0.6% of 430,000 active; in the data active means inhibition mostly above about 37%, no sharp cut-off; inactive means mostly below about 20%;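 further: plate controls were negative control peptide for no effect and reference peptide for full effect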
DUSP3 inh: inhibitors of human VHR1 phosphatase (DUSP3); P51452; recombinant VHR phosphatase, pNPP absorbance; inhibition, % at 13.3 µM; 0.52% of 290,000 active; AID 1654; in the data active means inhibition above about 50%
Target sequence (P51452 whole entry, looked up): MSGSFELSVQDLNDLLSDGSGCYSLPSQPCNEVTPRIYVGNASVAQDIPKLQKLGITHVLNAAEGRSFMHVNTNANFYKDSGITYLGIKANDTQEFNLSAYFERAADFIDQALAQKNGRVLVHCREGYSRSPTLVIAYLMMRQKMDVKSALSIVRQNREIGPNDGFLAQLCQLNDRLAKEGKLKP
Sa RN4220 lethal: S. aureus RN4220 growth inhibition; OD600, 16 h; inhibition, % (no concentration beside the values); 0.33% of 330,000 active; in the data active means inhibition above about 85%;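 further: plate controls were untreated cells for no effect and reference antibiotic for full effect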
Mtb hypoxia rep: Mtb hypoxia fluorescent reporter inhibition | fluorescence inhibition, % (test concentration not listed) | M. tuberculosis hypoxia-regulated fluorescent reporter, fluorescence | AID 1159583 | 0.1% of 300,000 active; in the data active means fluorescence inhibition mostly above about 23%, no sharp cut-off; inactive means mostly below about 17%
ugtP null kill: kills S. aureus RN4220 lacking UgtP; S. aureus RN4220 ugtP deletion, OD600 growth, 16 h; growth inhibition, % (no concentration beside the values); 0.54% of 330,000 active; AID 1259309; in the data active means growth inhibition above about 68%;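 further: plate controls were untreated wells for no effect and antibiotic for full effect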
PfHsp40 yeast: compounds rescuing yeast from Plasmodium falciparum HSP40 toxicity. S. cerevisiae expressing PfHsp40, growth rescue, ATP luminescence. growth rescue, % at 12.5 µM. 0.68% of 340,000 active; in the data active means growth rescue above about 28%, passing the limit was not always enough;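 further: yeast W303a lacking pdr1 and pdr3 grown in galactose medium; growth measured after three days at 30 °C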
* hit, by the source's call; ! = a repeat was not active. This is a sample that favours compounds with a hit; in the whole collection about 1.8% have one here.

What do the screens show for `CC(C)Nc1ccc(Nc2ccnc3cc4ccccc4cc23)cc1`?
PriA SSB inh: 97.4*; DUSP3 inh: 16.2; Sa RN4220 lethal: 10.8; ugtP null kill: 2.1; PfHsp40 yeast: -1.0

Results for Cc1ccccc1Cn1nnc(C(=O)Nc2ccc3c(c2)OCCO3)c1N ?
PriA SSB inh: -11.4; Sa RN4220 lethal: 0.3; Mtb hypoxia rep: 12.7; ugtP null kill: -4.3; PfHsp40 yeast: 105.8*

Results for CCCCN1CCC2C=CCC(C(=O)Nc3ccccc3)C2C1=O (configuration not stated) ?
Sa RN4220 lethal: 1.8; Mtb hypoxia rep: 8.1; ugtP null kill: -1.7

How did O=C(CN1C(=O)COc2ccccc21)Nc1nc(-c2ccccn2)cs1 do in these assays?
PriA SSB inh: 38.8

How did O=C(C1CCN(c2ncnc3c2sc2ncccc23)CC1)N1CCCCC1 do in these assays?
PriA SSB inh: -16.0

Results for CC(=O)Nc1ccc(NC(=O)CSc2ccc3nnc(-c4ccccn4)n3n2)cc1 ?
PriA SSB inh: 39.3*; DUSP3 inh: 20.2; Sa RN4220 lethal: 1.9; Mtb hypoxia rep: 9.2; ugtP null kill: -6.2; PfHsp40 yeast: -0.6

What do the screens show for `CC(=O)N1CCN(c2ccc(NC(=O)c3ccc4c(c3)OCO4)cc2)CC1`?
PriA SSB inh: -5.9; DUSP3 inh: 21.7; Sa RN4220 lethal: -2.3; Mtb hypoxia rep: -4.8; ugtP null kill: -4.6; PfHsp40 yeast: 105.9*

What do the screens show for `C(=NN1CCN(c2ccccc2)CC1)c1ccncc1`?
PriA SSB inh: 4.0; Sa RN4220 lethal: 6.1; Mtb hypoxia rep: 1.2; ugtP null kill: 3.4

How did Cc1cc(N2CCN(c3cccc(C)c3C)CC2)nc(-c2ccccc2)n1 do in these assays?
PriA SSB inh: -10.3; DUSP3 inh: 52.9*; Sa RN4220 lethal: -3.1; ugtP null kill: -15.5; PfHsp40 yeast: inconclusive

How did S=C1NC[C@H](Cc2ccccc2)N1CC1CCN(CCCC2CCCC2)CC1 do in these assays?
PriA SSB inh: 9.5; PfHsp40 yeast: -0.6

How did CCN(CC)c1ccc(/C=C2/C(=O)ON=C2C)cc1 do in these assays?
PriA SSB inh: -3.7; DUSP3 inh: 20.8; Sa RN4220 lethal: 4.6; Mtb hypoxia rep: 15.8; ugtP null kill: 3.4; PfHsp40 yeast: -0.6

Results for CC(C)(C)n1ncc2c(=O)n(CCC(=O)N3CCc4ccccc4C3)cnc21 ?
PriA SSB inh: -1.0

What do the screens show for `Cc1ccc(Oc2cc(N3CCN(C(=O)c4c(F)cccc4F)CC3)nc(C)n2)cc1`?
PriA SSB inh: 4.0

What do the screens show for `O=C(COC(=O)c1oc2ccccc2c1CSc1ccc(Cl)cc1)NC1CCCC1`?
PriA SSB inh: -23.0; DUSP3 inh: -14.0; Sa RN4220 lethal: 3.2; Mtb hypoxia rep: -7.6; ugtP null kill: 19.8; PfHsp40 yeast: 3.9

Results for COc1ccc(-c2ccc(SCc3ccc(N4CCCC4=O)cc3)nn2)cc1OC ?
PriA SSB inh: -2.0

Results for O=c1c2c3c(nn2cnn1Cc1cc(=O)n2ccccc2n1)CCCC3 ?
PriA SSB inh: -30.0

Results for COc1ccc(C2(c3ccc(OC)cc3)NC(=O)N(CC(=O)Nc3cc(C)ccc3OC)C2=O)cc1 ?
PriA SSB inh: -2.4; DUSP3 inh: 56.9*; Sa RN4220 lethal: -5.5; Mtb hypoxia rep: 1.8; ugtP null kill: -4.5; PfHsp40 yeast: -0.4

Results for O=C(Nc1cccc(-c2csc(Nc3cccc(C(F)(F)F)c3)n2)c1)c1ccccc1 ?
PriA SSB inh: -2.2; DUSP3 inh: 7.3; PfHsp40 yeast: 4.2

Results for Cc1ccc(C(=O)NC(C(=O)O)C(C)C)cc1 (configuration not stated) ?
PriA SSB inh: -6.0

Results for Cc1ccnc(SC2CC(=O)N(c3ccc(C(C)C)cc3)C2=O)n1 (configuration not stated) ?
PriA SSB inh: -20.0; DUSP3 inh: 50.7*; Sa RN4220 lethal: 2.2; Mtb hypoxia rep: 1.9; ugtP null kill: 8.8; PfHsp40 yeast: -0.8

Results for Cc1cc(=O)n(Cc2ccc(OC(C)C)cc2)c(=S)[nH]1 ?
PriA SSB inh: -7.7; DUSP3 inh: 52.5*; Sa RN4220 lethal: 0.5; Mtb hypoxia rep: -2.0; ugtP null kill: 6.7; PfHsp40 yeast: -0.7

Results for COc1ccc(N2CC(C(=O)Nc3nnc(-c4ccnn4C)o3)CC2=O)cc1 (configuration not stated) ?
PriA SSB inh: 71.0*

How did COc1ccc(S(=O)(=O)Cc2ccc(C(=O)N3CCC4(CC3)OCCO4)o2)cc1 do in these assays?
PriA SSB inh: -20.5; DUSP3 inh: -10.2; Sa RN4220 lethal: -1.2; Mtb hypoxia rep: -10.2; ugtP null kill: -3.2; PfHsp40 yeast: 0.2

Results for O=C(CSCc1cccc(Br)c1)N=Nc1c(O)[nH]c2ccccc12 ?
PriA SSB inh: 21.6; DUSP3 inh: 18.9; Sa RN4220 lethal: 8.2; Mtb hypoxia rep: 10.2; ugtP null kill: 3.4; PfHsp40 yeast: 1.1

Results for COC(=O)Cc1cc(=O)n(-c2nc3ccccc3[nH]2)[nH]1 ?
PriA SSB inh: 74.6*; DUSP3 inh: 22.0; Sa RN4220 lethal: 14.8; Mtb hypoxia rep: -3.2; ugtP null kill: -14.4; PfHsp40 yeast: 9.1

How did c1ccc2c(c1)CCN(CCCNc1nc3ccccc3n3cnnc13)C2 do in these assays?
PriA SSB inh: -9.3; DUSP3 inh: 54.2*; Sa RN4220 lethal: 2.6; Mtb hypoxia rep: 7.8; ugtP null kill: 5.6; PfHsp40 yeast: -0.3

How did O=C(NCCOc1ccc(F)cc1)c1cc(Cl)ccc1[N+](=O)[O-] do in these assays?
PriA SSB inh: -25.0

Results for C/C=C/c1ccc(OCCn2nnc3ccccc32)c(OC)c1 ?
PriA SSB inh: -23.3; DUSP3 inh: 11.4; Sa RN4220 lethal: 13.1; Mtb hypoxia rep: 3.9; ugtP null kill: 5.0; PfHsp40 yeast: 1.1

What do the screens show for `Cc1ccc(NS(=O)(=O)c2ccccc2F)cc1`?
PriA SSB inh: -18.0

How did CN(C)CCn1nnnc1SCC1=C(C(=O)O)N2C(=O)[C@@H](NC(=O)Cc3csc(N)n3)[C@H]2SC1 do in these assays?
PriA SSB inh: -9.6; PfHsp40 yeast: -1.3

What do the screens show for `CC(=O)C(C(C)=O)c1c(Cl)c(O)c(O)c2c(C(=O)c3ccccc3)coc12`?
PriA SSB inh: 31.6; DUSP3 inh: 8.6; PfHsp40 yeast: 51.2*

What do the screens show for `Cc1nn2c(N3CCN(C4CCCC4)CC3)cc(C(C)(C)C)nc2c1-c1ccccc1`?
PriA SSB inh: -9.7; DUSP3 inh: 51.4*; Sa RN4220 lethal: -0.9; Mtb hypoxia rep: 3.9; ugtP null kill: 7.1; PfHsp40 yeast: 0.3

How did O=C(O)c1ccc(N(Cc2ccccc2)S(=O)(=O)c2ccccc2)cc1 do in these assays?
PriA SSB inh: 1.8; DUSP3 inh: 58.7*!; Sa RN4220 lethal: 4.3; Mtb hypoxia rep: 4.1; ugtP null kill: 5.4; PfHsp40 yeast: 1.1

What do the screens show for `CC(=O)N1CCC(N(CCCOC(C)C)S(=O)(=O)c2ccc([N+](=O)[O-])cc2)CC1`?
PriA SSB inh: -7.7; DUSP3 inh: 52.6*; Sa RN4220 lethal: 7.2; Mtb hypoxia rep: 1.8; ugtP null kill: -2.4; PfHsp40 yeast: -1.1
